Results reported in ChEMBL document CHEMBL1157539, “Thousands of chemical starting points for antimalarial lead identification” (Nature, 2010).

system: Plasmodium falciparum; assay: GSK_TCMDC: Inhibition of Plasmodium falciparum 3D7 in whole red blood cells, using parasite LDH activity as an index of growth. Test compounds present at 2uM; assay type: functional

Structure (SMILES) | Inhibition [%]
COc1cc(NC(=O)c2nn(CCCN3CCC(N4CCCC4)CC3)cc2-c2ccc(Cl)c(Cl)c2)cc(OC)c1OC | 100
O=C(CCCCCNC(=O)c1ccc(O)c(-c2ccc(Cl)c(Cl)c2)c1)NC1CCCc2ccccc21 (stereo not given) | 97
Cc1cc(N[C@@H](Cc2ccccc2)C(=O)NCc2cccc(F)c2)nc(NCCc2ccccc2)n1.O=C(O)C(F)(F)F | 100
CN(CCCCCNC(=O)/C=C/c1ccc(Cl)c(Cl)c1)CCCCc1c[nH]c2ccccc12 | 90
O=C(/C=C/c1ccc(C(F)(F)F)cc1)NCCCCCN1CCCN(C(=O)Nc2cccc(Cl)c2)CC1 | 92
CCCCCCCCOc1ccc(N2C(N)=NC(N)=NC2(C)C)cc1.Cl | 100
COc1cc2nc(N3CCN(C(=O)c4c(Cl)nsc4-c4ccccc4Cl)CC3)nc(N)c2cc1OC.O=C(O)C(F)(F)F | 100
O=C(Nc1ccc2c(c1)CCN2C1CCN(Cc2ccc(O)cc2)C1)c1ccco1 (stereo not given) | 97
CCCN1CCN(CCCNc2c3ccccc3nc3ccccc23)CC1.Cl | 99
CN1CCN(Cc2ccc(-c3cc4c(Nc5ccc(OCc6cccc(F)c6)c(Cl)c5)ncnc4s3)[nH]2)CC1 | 100
N#Cc1cc(C(=O)c2cc(Cl)ccc2O)cn(-c2cccc(C(F)(F)F)c2)c1=O | 87
CCN(CC)/C(=N/C(=N)NCc1cccc(Cl)c1)NCCCCCCN/C(=N\C(=N)NCc1cccc(Cl)c1)N(CC)CC | 99
Cl.Oc1ccc2ccccc2c1CNC1CCCCCC1 | 83
COc1cccc(NC(=O)[C@H](C(C)C)n2c(=O)[nH]c3ccccc3c2=O)c1 | 100
CC(=O)Nc1ccc(CN(Cc2ccc(F)cc2)Cc2cccc(Oc3ccccc3)c2)cc1 | 88
O=C(O)C(F)(F)F.OCC1CCN(Cc2cccc(-c3ccc(-c4nc5cc(C(F)(F)F)ccc5[nH]4)cc3)c2)CC1 | 100
Fc1cccc(Cl)c1-c1nc(NCCC(c2ccccc2)c2ccccc2)no1 | 99
Cc1cccc2nc(-c3ccc(-c4cccc(C(=O)NCCc5cn(C)cn5)c4)s3)[nH]c12 | 92
CN(C)CCNCc1cccc(-c2cccc(-c3nc4ccccc4[nH]3)c2)c1.O=C(O)C(F)(F)F | 100
Cc1cc(F)ccc1C1CCN(CCCCNC(=O)c2ccc(NC(=O)c3ccc(Cl)cc3)cc2)CC1 | 100

Structure (SMILES) | Inhibition [%]
COc1ccc2nccc([C@@H](O)CN3CCC(NCCNc4cccc(F)c4)CC3)c2c1.CS(=O)(=O)O | 98
NC1=NC(c2ccccc2)(c2ccccc2)C(=O)N1CCOc1ccccc1 | 90
OC(CNc1ccnc(Nc2ccc(Cl)cc2)n1)c1ccc(C(F)(F)F)cc1 (stereo not given) | 100
CN(C)CCCOc1ccccc1CN1CC[C@H](NC(=O)c2ccc(Cl)c(Cl)c2)C1.O=C(O)C(F)(F)F | 94
Cc1ccc(OC2CCN(CCCCC3(C)C(=O)Nc4ccccc43)CC2)cc1.Cl (stereo not given) | 100
CCOc1ccc(C(C)NC(=O)c2cc(Cl)ccc2OC)cc1OCC (stereo not given) | 100
COc1ccc(-c2cccc(NC(=O)c3cccc(C#N)c3)c2)cc1CN(C)CCO.O=C(O)C(F)(F)F | 96
CN(C)CCN(C)Cc1ccc(-c2ccc(NC(=O)c3cccc(C#N)c3)cc2)cc1.O=C(O)C(F)(F)F | 89
Cc1cc2ncc(C(N)=O)c(Nc3ccc(N4CCOCC4)cc3)c2cc1S(C)(=O)=O.Cl | 100
CN(c1ncc(-c2cccc(CNCc3ccccc3O)c2)cn1)C1CCCCC1 | 95
COCCN1CCC(C(=O)NCC(C)(C)c2nc(-c3ccc(Br)c(O)c3)c(-c3ccncc3)[nH]2)CC1.Cl | 99
CSc1cccc(NC(=O)Nc2ccc(I)c(OCCN(C)C)c2)c1 | 97
CCOC(=O)NC1=NC(=N)N(OCCCOc2cc(Cl)c(Cl)cc2Cl)C(C)(C)N1 | 97
O=C(Nc1cccc(N2CCC(NCc3cnn(-c4cccc(F)c4)c3)CC2)c1)c1ccncc1 | 84
O=C(C=Cc1ccc(Cl)c(Cl)c1)NCCCCCN1CCC(CCNC(=O)/C=C/c2ccccc2)CC1 | 97
CC(=O)N(Cc1nc(-c2cc(C(F)(F)F)cc(C(F)(F)F)c2)cs1)c1c(C)cccc1C | 100
CC(C)CC1(C(=O)OC(C)(C)C)CC(C(=O)OC(C)(C)C)C(c2cccs2)N1C(=O)c1ccc(C(C)(C)C)cc1 (stereo not given) | 100
CN1CCN(c2ccc(Nc3ncc(C#N)c(Nc4ccccc4C(N)=O)n3)cc2)CC1.Cl | 92
COc1ccc2nccc([C@@H](O)CN3CCC(NCc4cnc5c(c4)NC(=O)CS5)CC3)c2c1.O=C(O)C(=O)O | 87
Cc1cc(Nc2nc(Nc3cccc(Cl)c3)nc3ccccc23)n[nH]1 | 100
